Source: PubChem
ERK AVP block – vasopressin-driven ERK pathway inhibition; HEK293-V1b, vasopressin-stimulated pERK AlphaScreen; Potency, µM (series often up to 57.5 µM), for inactives: top-dose activity, negative = inhibition, actives largely listed as inhibitors; hit rate 0.99% among 72,000; AID 995; also: % is scaled to controls: 0 for no effect and ±100 for the full control effect; nearly all actives have a fitted effect of over 55% in size
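qHTS, compounds titrated on V1b-expressing HEK293 cells. Preincubation 30 min at 37C, vasopressin 25 nM for 5 min, lysis 10 min, bead incubation 5 hr at room temperature.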
ALOX15 inhib – 15-hLO (ALOX15) enzyme inhibition; Potency, µM (series often up to 57.1 µM), for the others: at the highest dose activity change, negative = inhibition, hits mostly inhibitors; hit rate 1.4% among 74,000; purified 15hLO-1, xylenol orange hydroperoxide absorbance; AID 887; also: % is scaled to controls: 0 for no effect and ±100 for the full control effect; nearly all actives have a fitted effect of over 55% in size
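Readout: Fe(III)-xylenol orange absorbance, 573-to-405 nm ratio as reaction progress. Enzyme 40 nM purified human 15hLO-1, substrate 50 uM arachidonic acid, 6 min RT after 15 min compound preincubation; Hepes pH 7.5 buffer with Triton X-100.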
Casp1 inh – caspase-1 (human) inhibition, allosteric or competitive; Caspase-1 enzyme, Ac-WEHD-AFC fluorogenic rate; hit rate 0.03% among 75,000; P29466; Potency, µM (series often up to 57.5 µM), inactives show top-dose activity change, negative = inhibition, most hits filed as inhibitors;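 also: plate controls were vehicle for no effect and no substrate for full effect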
Target sequence (P29466 120-297 limits assumed): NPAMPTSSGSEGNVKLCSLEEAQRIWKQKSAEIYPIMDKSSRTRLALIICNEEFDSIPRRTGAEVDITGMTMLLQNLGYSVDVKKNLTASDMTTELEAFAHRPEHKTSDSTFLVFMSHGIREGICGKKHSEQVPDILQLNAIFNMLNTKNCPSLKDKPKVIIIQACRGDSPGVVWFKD
Target sequence (P29466 317-404 limits assumed): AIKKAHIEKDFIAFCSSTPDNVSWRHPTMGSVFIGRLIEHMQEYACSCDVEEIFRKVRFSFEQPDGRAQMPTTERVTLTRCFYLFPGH
15-hLO-2 inh – blocks human 15-lipoxygenase 2 activity; purified 15hLO-2, xylenol orange hydroperoxide absorbance; Potency, µM (top dose mostly 57.1 µM), for inactives: top-dose activity change, negative = inhibition, hits mostly inhibitors; hit rate 0.56% among 110,000; AID 881; also: % is scaled to controls: 0 for no effect and ±100 for the full control effect; nearly all actives have a fitted effect of over 60% in size
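Purified human 15hLO-2 (50 nM) preincubated 15 min with compound, then 45 uM arachidonic acid for 90 min at RT in 25 mM Hepes pH 7.5, 0.01% Triton X-100. Hydroperoxide detected by Fe-xylenol orange; 573/405 nm absorbance ratio.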
Caspase-7 inhib – blocks human caspase-7 allosterically or competitively; hit rate 0.02% among 75,000; AID 889; recombinant caspase-7, Ac-DEVD-AFC fluorescence rate; Potency, µM (top dose mostly 57.5 µM), inactives show top-dose activity change, negative = inhibition, hits mostly inhibitors; P55210; active = well fitted inhibition curve with a large enough effect in the main read-out, with a control signal flat, not every such curve was filed as active; inconclusive = small, poorly fitted or top-dose-only effect, or a change in a side signal; also: % of control where 0% means no effect
Target sequence (P55210 24-198 limits assumed): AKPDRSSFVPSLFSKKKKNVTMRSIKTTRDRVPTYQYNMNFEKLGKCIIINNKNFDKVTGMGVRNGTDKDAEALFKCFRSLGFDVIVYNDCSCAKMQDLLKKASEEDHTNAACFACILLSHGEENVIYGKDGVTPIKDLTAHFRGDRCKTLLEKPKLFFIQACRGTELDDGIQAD
Target sequence (P55210 207-303 limits assumed): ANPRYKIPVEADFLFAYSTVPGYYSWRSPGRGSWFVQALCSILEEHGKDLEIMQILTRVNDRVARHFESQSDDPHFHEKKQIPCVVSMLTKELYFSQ
Starred values were filed as active, the others as inactive; ? = inconclusive; nt = not tested or not shown; [ ] = dose if it differs, or a comment. This is a sample that favours compounds with a hit; in the whole collection about 1.7% have one here. Unless noted, calls follow the shape of the dose curve; as a rule, active = well fitted curve in the direction sought with a large enough effect; inconclusive = small, poorly fitted or top-dose-only effect, or another doubt; inactive = no such curve, though single readings can be large; an effect the other way counts as inactive or inconclusive. Potency is read from the fitted curve at half-maximal effect.

SMILES | ERK AVP block | ALOX15 inhib | Casp1 inh | 15-hLO-2 inh | Caspase-7 inhib
Cn1cc(-c2nc3cncnc3n(CCN)c2=O)c2ccccc21 | -14.8% | 3.7% | -10.9% | 33.0% | -18.1%
CC(C)NS(=O)(=O)c1ccc(NC(=S)NC(=O)c2ccc(-c3ccccc3)cc2)cc1 | nt | nt | nt | 20µM* | nt
O=C(CSc1nc2ccccc2s1)NC(=O)NCc1ccco1 | -11.3% | ? | -5.9% | -16.0% | -13.9%
O=C1CC(/C=C/c2ccco2)=Nc2ccccc2N1 | 13.5% | 5.01µM* | 3.3% | -13.4% | -2.0%
CC[C@H](Cc1c(I)cc(I)c(N)c1I)C(=O)O | -21.8%[25.7 µM] | -0.5%[25.6 µM] | -1.4%[25.7 µM] | -8.7%[25.6 µM] | 1.2%[25.7 µM]
O=C1c2ccccc2-c2cc([N+](=O)[O-])c([N+](=O)[O-])cc21 | ? | 12.1%[11.4 µM] | 1.2%[11.5 µM] | -13.2%[11.4 µM] | 2.0%[11.5 µM]
COc1ccc(S(=O)(=O)c2c(N)n(Cc3ccco3)c3nc4ccccc4nc23)cc1 | -23.9% | 20µM* | nt | -10.8% | ?
O=C1OC2(c3ccc(O)cc3Oc3cc(O)ccc32)c2c1c(-c1ccccc1)c(-c1ccccc1)c(-c1ccccc1)c2-c1ccccc1 | 12.8%[11.5 µM] | 1µM* | 3.0%[11.5 µM] | 0.1%[11.4 µM] | -0.4%[11.5 µM]
N#Cc1c(/N=C/c2cccs2)sc2c1CCCCC2 | 15.8µM* | -9.7% | -3.3% | -10.6% | 2.7%
COC(=O)c1ccc2c(c1)NC(=O)C1CCCN21 (stereo unspecified) | -26.5% | 7.94µM* | -10.3% | nt | -10.9%
CC(C)Oc1ccc(C(=O)Nc2ccc(N3CCCC3)cc2)cc1 | -12.2% | 1.26µM* | -5.0% | 3.1% | -1.2%
CCN1CCCC1CNC(=O)c1ccc(-n2c(=O)c(=O)[nH]c3ccccc32)cc1 (stereo unspecified) | nt | -1.2% | -1.7% | nt | -1.3%
COc1ccccc1OCc1ccc(C(=O)Nc2ccncc2)o1 | 15.8µM* | -0.7% | 1.4% | 0.4% | -0.5%
O=C(c1cnccn1)N1CCC2(CCCN(C(c3ccccc3)c3ccccc3)C2)CC1 | 39.8µM* | -0.9% | -2.7% | 12.7% | -3.4%
O=S(=O)(NCCN1CCCC1)c1cccc2cccnc12 | nt | 10µM* | -0.6% | 2.7% | 0.4%
Cc1cc2ncn(C3CC(=O)N(C)C3=O)c2cc1C (stereo unspecified) | nt | nt | nt | -2.3% | nt
C=CCn1c(C)cc(C(=O)CSc2nc3ccccc3c(=O)[nH]2)c1C | 20µM* | -14.0% | 1.8% | ? | -3.5%
COc1ccc(CC(N)C(=O)N[C@H]2[C@@H](O)[C@H](n3cnc4c(N(C)C)ncnc43)O[C@@H]2CO)cc1 (stereo partly specified) | nt | nt | nt | 15.4%[0.0915 µM] | nt
COc1cc(CN2CCC(C(=O)NC3CCCC3)CC2)cc(OC)c1O | 15.4% | 25.1µM* | 1.9% | -23.2% | -1.2%
CCOc1ccccc1NC(=S)NC(=O)CCCOc1ccc(Cl)cc1Cl | nt | nt | nt | 15.8µM* | nt
CC(=O)OCCNc1cc(N2CCN(C)CC2)c2noc3c2c1C(=O)c1ccccc1-3 | 15.8µM* | -11.7% | ? | nt | -26.4%
Cc1csc(-c2coc3cc(O)cc(C)c3c2=O)n1 | -28.5% | 15.8µM* | -2.5% | -7.9% | -2.3%
O=C(NCCN1CCOCC1)c1ccc(-n2c(=O)c(=O)[nH]c3ccccc32)cc1 | nt | -7.0% | -5.5% | nt | -0.6%
O=C(CSc1nnc(-c2cccs2)o1)c1cccs1 | -5.4% | -7.3% | -3.8% | -6.0% | -0.9%
Nc1ncnc2c1ncn2[C@@H]1CCCO1 | 39.2% | -14.1% | 4.1% | 8.8% | -1.2%
SMILES | ERK AVP block | ALOX15 inhib | Casp1 inh | 15-hLO-2 inh | Caspase-7 inhib
O=C1CC(c2cccs2)Cc2nc(NCC3CCCO3)ncc21 (stereo unspecified) | 20µM* | 2.3% | -1.0% | 7.2% | 0.2%
Cc1ccccc1-c1ccc2ncnc(NCCN3CCOCC3)c2c1 | 25.1µM* | 17.7% | -11.1% | 60.9% | -19.6%
O=C1NC(=O)c2cc(Nc3ccc(F)cc3)c(Nc3ccc(F)cc3)cc21 | nt | nt | nt | -21.4%[0.0915 µM] | nt
N[C@@H](Cn1c2c(c(=O)[nH]c1=O)CCC2)C(=O)O | nt | nt | nt | -6.6%[0.0915 µM] | nt
COc1ccccc1CNc1nc(-c2ccccc2OC)nc2ccccc12 | -8.8% | ? | -2.5% | -5.1% | -1.9%
S=C(NCCc1ccccc1)NC1CCCCCC1 | nt | nt | nt | 25.1µM* | nt
C=CC[C@@H]1C=C[C@@H](O/N=C\C[C@@H]2C=C[C@H](OC(C)=O)[C@H](COC(C)=O)O2)[C@@H](CO)O1 | 4.2%[11.5 µM] | 10.0%[11.4 µM] | -0.7%[11.5 µM] | nt | -0.1%[11.5 µM]
COc1ccc(O)c(-c2[nH]ncc2C(=O)c2ccccc2)c1 | -12.1% | -2.7% | -4.7% | -5.1% | -3.8%
CCOC(=O)c1[nH]c(C)c(C(=O)c2cc(F)ccc2F)c1C | 20µM* | -25.4% | 1.2% | -1.6% | -2.8%
O=S(=O)(c1ccc2c(c1)OCCO2)N1CCN(c2nc3ccccc3s2)CC1 | -25.2% | -10.9% | -0.9% | 2.1% | -6.3%
O=C(NCCO)c1ccc2nc(-c3ccco3)c(-c3ccco3)nc2c1 | nt | nt | nt | -14.4% | nt
CO/N=C\[C@@H](NS(=O)(=O)c1ccc(C)cc1)[C@H](C)/C=C\CC(=O)OC | 4.6%[11.5 µM] | -13.6%[11.4 µM] | -1.9%[11.5 µM] | nt | 0.8%[11.5 µM]
CC(C)[C@@H]1C(=O)N(S(C)(=O)=O)[C@H]2CCN(C(=O)/C=C\CN3CCCCC3)[C@@H]12 | -11.2% | -5.7%[25.6 µM] | -1.7% | 11.9% | 1.2%
CC(=O)N1CCN(c2ccc(Nc3nc(C)nc4c3oc3ccccc34)cc2)CC1 | 10µM* | -11.1% | 0.4% | -4.7% | -2.6%
O=C(CCN1CCOCC1)Nc1ccc2c(c1)CCC2 | -10.0% | 25.1µM* | -1.3% | -0.6%[2.29 µM] | -0.7%
FC(F)(F)c1cnc2c(c1)Nc1ccccc1S2 | 17.6% | -2.6% | -11.7% | -12.0% | -8.6%
O=C(COc1ccc(Cl)cc1)Nc1nc(-c2cccs2)cs1 | 25.1µM* | -24.2% | 0.1% | nt | -1.8%
Cc1cccc2cc(CN(CCCO)C(=O)Nc3cccc(Cl)c3)c(=O)[nH]c12 | -27.2% | 20µM* | -0.6% | 28.4% | -8.3%
O=C(Nc1ccc2c(c1)OCO2)c1ccc(Br)c(S(=O)(=O)N2CCCC2)c1 | ? | -15.4% | -5.1% | nt | -5.0%
COc1ccc(CCNc2nc(C)nc3c2oc2ccccc23)cc1OC | 12.6µM* | -7.7% | -1.5% | 9.8% | 0.7%
COc1cc(C(=O)Nc2nc(-c3cccs3)cs2)cc(OC)c1OC | 3.16µM* | 15.8µM* | -2.5% | -1.3% | -1.1%
O=C(NC(=S)NCCc1ccccc1)c1ccccc1 | nt | nt | nt | 12.6µM* | nt
Cc1ccc(C(=O)OCc2nnc(-c3ccccc3)o2)o1 | 9.2% | 4.5% | -1.3% | 0.4% | -1.3%
CCOC(=O)C1=C(c2ccccc2)NC(=S)NC1c1cc([N+](=O)[O-])ccc1OC (stereo unspecified) | nt | nt | nt | 25.1µM* | nt
COC(=O)[C@@]1(Cc2ccccc2)[C@H]2c3cc(C(=O)N(C)C)n(CCF)c3C[C@H]2CN1C(=O)c1ccccc1 | 22.7% | nt | -3.7% | -1.1% | -4.0%
Oc1cc2c(cc1O)C1c3ccc(O)c(O)c3OCC1(O)C2 (stereo unspecified) | ? | 5.01µM* | 0.9% | ? | -8.3%
